Our source for the growth inhibition values is PubChem BioAssay (NCI).

About 79,000 compounds went through this panel and 15% of them were active in at least one assay; those are over-represented in the sample as a whole. Unmarked numbers belong to inactive results. The source made the active and inactive calls. No stated cut-off is given here; in the data, active means growth inhibition above about 70%; inactive means the rest.

This experiment in a line: NCI Yeast Anticancer Drug Screen. Data for the mec2-1 strain (AID 157). The settings on record: S. cerevisiae mec2-1 strain, at 50.0 µM, hits give high values. The essentials:
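Mutant yeast (mec2-1) grown with compound; growth inhibition relative to vehicle control reported.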
As for `O=C(OC1C2CCC2C2CC21)c1ccc([N+](=O)[O-])cc1[N+](=O)[O-]` (centres undefined), the growth inhibition was 37.5%.

For `N#CCc1nc2c(s1)C(=O)c1ccccc1C2=O`, the growth inhibition was 82.5% (active). Consider `CC1=C(C(=S)Nc2ccc(Cl)c(C(=O)OC(C)C)c2)SCCO1`, for which the growth inhibition is 90.2% (active). For `O=C1C(Cl)=C(c2ccc([N+](=O)[O-])cc2)C(=O)c2c(O)cccc21` the value was 93.3% (active). `CCOc1ccc2nc(C)cc(C)c2c1`: the growth inhibition was -13.4%. For `CN(C)CC(O)c1cc(-c2ccc(Cl)cc2)nc2c(Cl)cc(Cl)cc12` (centres undefined) the value was 99.4% (active); for `CCCC(=S)N1CCOCC1`, -4.05%.

Consider `C/C(=C/CC1CCC2C3=CCC4CC(O)CCC4(C)C3CCC12C)C(C)C(C)C` (centres undefined), for which the growth inhibition was 74.3% (active). To `NCC(O)CSc1ccc(Cl)c(Cl)c1` (centres undefined) belongs 14.2%; to `CCCCCCCCC(=O)NCCCNCCCNC(=O)CCCCCCCC`, 50.2%; to `O=C1c2ccc(O)cc2C(=O)c2c1ccc(O)c2O`, 67.3%. For `Clc1nc(Cl)c(Cl)c(-c2ccccc2)n1` the value was 92.7% (active); for `Cc1ccc(-c2c(C#N)c(-c3ccc(Cl)cc3)c(C#N)c(=O)n2NS(=O)(=O)c2ccccc2)cc1`, 71% (active).

Turning to `CC(CCC(=O)O)(c1cc(Br)c(O)c(Br)c1)c1cc(Br)c(O)c(Br)c1`, the growth inhibition is 90% (active). As to `N#CC(C(=O)CCCC(=O)Nc1ccc(Cl)cc1)c1ccccc1Cl` (centres undefined), the growth inhibition was 98% (active). For `Cc1ccc(S(=O)(=O)S/C(=N\c2ccccn2)Nc2ccccn2)cc1`, the growth inhibition was 39.9%. On to `NC(=O)C1CCCN1C(=O)C1CCCN(Cc2cc(CN3CCCC(C(=O)N4CCCC4C(N)=O)C3)cc(CN3CCCC(C(=O)N4CCCC4C(N)=O)C3)c2)C1` (centres undefined), for which the growth inhibition is 40.7%. As to `O=C(/C=C\c1cccc2ccccc12)c1ccccn1`, the growth inhibition was 93.5% (active).

Regarding `COC(=O)c1cccc2c1C(=O)c1ccccc1-2`, the growth inhibition is -9.6%. For the compound `Cn1c(=S)c2[nH]c(SCCN3CCCCC3)nc2n(C)c1=O`, the growth inhibition is 99.3% (active).

For the compound `CN(C)CCCSc1c2ccccc2nc2cccc([N+](=O)[O-])c12`, the growth inhibition was -9.4%. To `CCCCCCCCN(CCCCCCCC)CC(O)c1cc(-c2ccc(Cl)cc2)nc2c(Cl)cccc12` (centres undefined) belongs 25.2%; to `CCCCCCCCCCCCS`, 6.25%. For `COC(=O)c1nc(=S)[nH]c(C(=O)OC)c1C(=O)c1ccc([N+](=O)[O-])cc1` the value was 49.4%; for `Cc1[nH]c2ccccc2c1C1=CC2(C)Nc3ccccc3C2C(C)(C)C1` (centres undefined), 93.8% (active). For `CCCCCCCCN(CCCCCCCC)CC(O)c1cc(-c2ccc(OC)cc2)nc2cc(Cl)ccc12` (centres undefined) the value was 92.5% (active); for `O=C(CC(C[N+](=O)[O-])c1ccc2c(c1)OCO2)c1ccccc1` (centres undefined), 17.1%. Turning to `CN(C)CCN(C)CCC(=O)/C=C/c1ccccc1`, the growth inhibition was 84.3% (active). To `NC(N)=NC(N)=Nc1ccc(-c2ccccc2)cc1` belongs 14.6%. For `O=[N+]([O-])c1ccccc1NCCO` the value was -5.65%; for `Cn1c2c(c3ccccc31)CCN(CCN1CCN(c3cccc(Cl)c3)CC1)C2=O`, 85.1% (active); for `CC(=O)Oc1c2c(c(C)c3ccccc13)C(=O)c1cccnc1C2=O`, 98.8% (active). For `O=C(/C(=C/c1ccc2c(c1)OCO2)c1ccccc1)c1ccc(OCCN2CCCC2)cc1` the value was 58.5%. `O=C1C(=O)c2cc(Cl)ccc2-c2ccc(Cl)cc21`: the growth inhibition is 93.9% (active). As to `C/C(=N/NC(=O)Nc1ccc(N=Nc2ccccc2)cc1)c1cccnc1`, the growth inhibition was -9.55%. For `CC(Cl)C(=O)Nc1cc2ccccc2oc1=O` (centres undefined) the value was 6.15%; for `CC(C)c1ccc2c(c1)CCC1C(C)(CN)CCCC21C` (centres undefined), 99.6% (active); for `CN(NC1OC(=O)c2ccccc21)c1ccc(C(F)(F)F)cc1[N+](=O)[O-]` (centres undefined), 54.2%. In the case of `CCCC(CC)c1c(O)c(O)c(C(CC)CCC)c(C(CC)CCC)c1C(CC)CCC` (centres undefined), the growth inhibition is 97.3% (active).
